An excerpt weighted towards active compounds, which were near 18% of everything screened.
IL-1B inflam inh: blocks inflammasome-driven IL-1 beta release. activity change, % at 57.5 µM. 360,000 tested, 4.7% active. THP-1 LPS/ATP IL-1B secretion, AlphaLISA, 16 h; active compounds read low. AID 743279; in the data active = activity change below about -50%; inconclusive = mostly about -30% to -49%; also: % is scaled to controls: 0 for no effect and ±100 for the full control effect
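THP-1 cells pretreated 1 hr with compounds (up to 57.5 uM final), then stimulated with LPS (250 ng/mL final) plus ATP (1.25 mM final); secreted IL-1B measured by AlphaLISA after 16 hr, decreased signal indicating inhibition.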
TGFb inhibitor: blocks TGF-b signaling; HepG2 CAGA-GFP TGF-b/SMAD3 reporter, GFP fluorescence, 18 h; TGF-beta stimulated, 500 pg/mL final; Potency, µM (top dose mostly 46.1 µM), without a hit: at the highest dose activity, negative = inhibition, usual class: inhibitors; 410,000 tested, 1.2% active; AID 588855; also: potency is read from the fitted curve at half-maximal effect; % is scaled to controls: 0 for no effect and ±100 for the full control effect; nearly all actives have a fitted effect of over 65% in size
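Per well, imaged GFP fluorescence of HEPG2 CAGA-GFP cells gives the signal; cells get compound, then TGF-beta (500 pg/mL final), 18 h at 37 degrees C; %Activity versus -TGF-beta and +DMSO controls.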
TDP1 cell CPT: growth inhibition of DT40 Tdp1-/-;hTDP1 cells with camptothecin (screen for TDP1 inhibitors) | chicken DT40 Tdp1-/-;hTDP1 cells + 20 nM CPT, ATP luminescence, 48 h | Potency, µM (top dose mostly 46.2 µM), inactives show at the highest dose activity change, negative = growth inhibition, actives largely listed as inhibitors | 420,000 tested, 12% active; also: potency is read from the fitted curve at half-maximal effect; % is scaled to controls: 0 for no effect and ±100 for the full control effect; nearly all actives have a fitted effect of over 55% in size
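Chicken DT40 Tdp1-/- cells stably complemented with human TDP1 were seeded at 400 cells/well in medium containing 20 nM camptothecin, exposed to pin-transferred compounds, and grown at 37 °C for at least 48 hr. Viability was read as ATP luminescence.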
TDP1 inh: blocks human tyrosyl-DNA phosphodiesterase 1; recombinant TDP1, AlphaScreen DNA substrate cleavage; Potency, µM (doses to about 130 µM), for inactives: top-dose activity change, negative = inhibition, hits mostly inhibitors; 350,000 tested, 0.28% active; also: potency is read from the fitted curve at half-maximal effect; % is scaled to controls: 0 for no effect and ±100 for the full control effect; nearly all actives have a fitted effect of over 40% in size
Target sequence (Q9NUW8 whole entry, looked up): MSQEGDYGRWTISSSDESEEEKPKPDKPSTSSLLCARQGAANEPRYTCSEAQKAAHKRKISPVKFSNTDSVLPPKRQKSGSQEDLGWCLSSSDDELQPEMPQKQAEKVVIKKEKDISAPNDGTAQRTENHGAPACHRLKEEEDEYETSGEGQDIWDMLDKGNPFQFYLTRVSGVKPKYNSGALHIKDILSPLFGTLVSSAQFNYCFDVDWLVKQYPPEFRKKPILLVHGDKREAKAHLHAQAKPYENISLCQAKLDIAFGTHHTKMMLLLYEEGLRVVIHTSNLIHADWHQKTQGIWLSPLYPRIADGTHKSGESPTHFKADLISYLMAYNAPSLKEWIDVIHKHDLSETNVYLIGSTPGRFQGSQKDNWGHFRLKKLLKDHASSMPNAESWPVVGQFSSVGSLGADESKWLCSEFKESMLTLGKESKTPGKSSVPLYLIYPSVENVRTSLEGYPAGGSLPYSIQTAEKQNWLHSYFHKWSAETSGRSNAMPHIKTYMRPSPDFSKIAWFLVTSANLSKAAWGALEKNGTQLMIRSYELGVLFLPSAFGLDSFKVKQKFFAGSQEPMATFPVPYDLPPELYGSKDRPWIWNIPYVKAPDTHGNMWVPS
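Steps: enzyme plus compound, 15 min RT; add biotin/phosphotyrosine-FITC oligonucleotide (15 nM final), react 5 min; add donor/acceptor beads (10 ug/ml final), 10 min; read AlphaScreen. Tdp1 at 1 nM final.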
HepG2 viability: HepG2 cytotoxicity, counter-screen for TGF-b inhibitors; HepG2 CAGA-GFP viability, ATP luminescence, 18 h; Potency, µM (doses to about 46.1 µM), without a hit: at the highest dose activity change, negative = cytotoxicity, actives largely listed as cytotoxic; 410,000 tested, 0.76% active; also: potency is read from the fitted curve at half-maximal effect
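CellTiter-Glo luminescence gave cytotoxicity after 18 hours at 37 degrees C. The cells were HepG2 CAGA-GFP in 1% FBS DMEM, stimulated with 500 pg/mL TGF-beta after compound addition. %Activity was normalised to no-cell wells (complete cell-killing) and DMSO (no toxicity), and curves were fitted and classified.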
TDP1 cell noCPT: qHTS for Inhibitors of human tyrosyl-DNA phosphodiesterase 1 (TDP1): qHTS in cells in absence of CPT; 420,000 tested, 15% active; DT40 Tdp1-/- hTDP1 cells, no CPT, ATP luminescence, 48 h; Potency, µM (titrated, usually from 46.2 µM), inactives show top-dose activity change, negative = growth inhibition, actives largely listed as inhibitors; also: potency is read from the fitted curve at half-maximal effect; % is scaled to controls: 0 for no effect and ±100 for the full control effect; nearly all actives have a fitted effect of over 55% in size
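Luminescent ATP content (CellTiter-Glo) served as the growth readout. Knockout chicken DT40 cells expressing human TDP1 were exposed to compounds without camptothecin for a minimum 48 hr at 37 °C.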
The depositor's hits bear a star; ? = inconclusive; nt = no result given; [ ] = dose if it differs, or a comment. Unless noted, calls follow the shape of the dose curve; as a rule, active = well fitted curve in the direction sought with a large enough effect; inconclusive = small, poorly fitted or top-dose-only effect, or another doubt; inactive = no such curve, though single readings can be large; an effect the other way counts as inactive or inconclusive.

SMILES	IL-1B inflam inh	TGFb inhibitor	TDP1 cell CPT	TDP1 inh	HepG2 viability	TDP1 cell noCPT
CCCC[C@@H]1CCCO[C@@](C(=O)NCCOC)(C(F)(F)F)C1	nt	-3%	nt	6%	4%	nt
COc1ccc(N(C)C(=O)c2cc3c(s2)-c2ccccc2OC3)cc1	nt	?	?	2%	-50%	?
CCCOC(=O)c1cccc(NC(=O)c2c(-c3ccccc3Cl)noc2C)c1	nt	-32%	7.3µM*	2%	-22%	7.3µM*
CC(C)OC(=O)c1ccc(N2CCN(c3ccccc3F)CC2)nc1	19	-18%	?	nt	-21%	18µM*
Nc1c(C(=O)NC2CC2)c2nc3ccccc3nc2n1-c1ccc2c(c1)OCO2	-51*	?	?	5%	7%	?
CCCCNc1c(-c2cccc(-c3ccc(OC)cc3)c2)nc2cc(C)ccn12	-71*	?	16µM*	7%	-28%	18µM*
COc1ccc(N(C)C(=O)c2oc(=O)c3ccccc3c2-c2ccccc2)c(OC)c1	-17	-6%	?	8%	-10%	?
Cc1ccc(-c2nc3ccccc3[nH]2)cc1NC(=O)c1ccc2c(c1)OCO2	-17	-19%	?	4%	-31%	?
CC1CCCCC12NC(=O)N(CC(=O)N1CCc3ccccc3C1)C2=O (configuration not stated)	-7	-3%	0%	-2%	-2%	-1%
Cc1ccccc1OCCOC(=O)c1c(-c2ccccc2)noc1C	64	-19%	7.3µM*	nt	-3%	18µM*
CN(C)c1ccc(C(=O)Oc2cc(O/N=[N+](\[O-])N(C)C)c([N+](=O)[O-])cc2[N+](=O)[O-])cc1	nt	?	nt	nt	3%	nt
CCOC(=O)C1=NN(C(=O)c2ccc(C)cc2)C(O)(c2ccc(Cl)cc2)C1 (configuration not stated)	-1	7%	-6%	12%	2%	-7%
Cc1ccc(C(=O)N(CN2CCCC2=O)c2ccccc2)cc1C	21	22%	?	2%	-13%	?
O=C(COC(=O)/C=C/c1ccc(C(F)(F)F)cc1)NCc1ccco1	2	0%	-2%	3%	9%	-5%
Cc1cc(C)cc(OCC(=O)N(C)CC(=O)Nc2ccc(Cl)c(C(F)(F)F)c2)c1	-78*	?	?	0%	-47%	?
COc1ccc(Nc2c(-c3ccccn3)nc3ccc(Cl)cn23)cc1	nt	-12%	12µM*	15%	6%	1.6µM*
Cn1c(=O)c2c(nc(N/N=C/c3cccnc3)n2Cc2ccccc2)n(C)c1=O	30	22%	12µM*	5%	-5%	26µM*
N=c1c(-c2nc3ccccc3[nH]2)cc(C(=O)c2cccs2)nn1-c1ccccc1	-27	1%	29µM*	0%	3%	23µM*
CCN(Cc1ccncc1)Cc1nc(Cc2ccccc2Cl)no1	23	-17%	?	5%	-7%	13µM*
COc1cccc(C(=O)N(C)CC(=O)Nc2cccc3ccccc23)c1	9	8%	-13%	0%	8%	1%
O=C(NCc1cccs1)C1CCCN1C(=O)Nc1ccccc1Cl (configuration not stated)	1	15%	6%	nt	8%	23µM*
O=C(CSc1nnc(-c2c[nH]c3ccccc23)o1)N1c2ccccc2CCc2ccccc21	-68*	?	16µM*	-2%	-12%	16µM*
CCOC(=O)C1CCN(C(=O)c2nn(-c3ccc(OC)cc3)c(=O)c3c2c2ccccc2n3C)CC1	nt	0%	?	-7%	-14%	?
O=C1COc2ccc(C(=O)/C=C/c3ccccc3)cc2N1	-2	8.9µM*	5.2µM*	0%	-15%	5.2µM*
COc1ccc(C2=NN(C(=O)CCC(=O)O)C(c3ccccc3)C2)cc1 (configuration not stated)	12	23%	-4%	nt	-6%	15%
SMILES	IL-1B inflam inh	TGFb inhibitor	TDP1 cell CPT	TDP1 inh	HepG2 viability	TDP1 cell noCPT
Cc1nc2ccccc2c(=O)n1-c1cccc(NC(=O)c2cccs2)c1	-51*	-22%	?	10%	-14%	?
O=C(c1ccc(N2CCCCC2)c([N+](=O)[O-])c1)N1CCN(S(=O)(=O)c2ccccc2)CC1	?	-6%	?	nt	-3%	?
COc1ccc([N+](=O)[O-])cc1NC(=O)C(C)c1ccccc1 (configuration not stated)	14	-11%	-14%	2%	1%	-27%
CCCNC(=O)C(Cc1ccc(I)cc1)NC(=O)c1ccc2ccccc2n1 (configuration not stated)	-1	?	?	-2%	-10%	21µM*
CN(Cc1ccc(Cl)cc1Cl)C(=O)C1CSC2(C)CCC(=O)N12 (configuration not stated)	4	-12%	13µM*	nt	-29%	16µM*
CCc1sc(-c2cc3cccc(OC)c3oc2=O)nc1-c1cc(C)ccc1C	nt	12%	?	-6%	-10%	?
Cc1ccc(S(=O)(=O)N2[C@@H](c3ccccc3F)C(C(=O)O)=CC[C@H]2c2cccc(Cl)c2)cc1	4	?	-6%	0%	-3%	2%
COc1ccc(S(=O)(=O)N2CCN(CC(=O)Nc3cccc(F)c3)CC2)cc1	0	?	-7%	6%	2%	-3%
C[C@H](CO)N1C[C@H](C)[C@@H](CN(C)S(=O)(=O)c2ccc(C#N)cc2)OCc2cn(nn2)CCCC1=O	12	4%	6%	nt	-6%	-3%
Nc1ccc(/C=C/C(=O)c2cccs2)cc1	-109*	0%	8%	0%	-9%	?
COc1ccc(C2NS(=O)(=O)N=C2N)cc1 (configuration not stated)	0	-6%	?	1%	-20%	23µM*
CC(=O)c1ccc(N2CCN(C(=O)CCC(=O)c3cccs3)CC2)cc1	-1	7%	-19%	5%	-7%	-30%
Cc1nc2ccc(NC(=O)c3ccccc3)cc2c(=O)n1Cc1ccc(F)cc1	-22	-7%	?	nt	-44%	13µM*
CNC(=S)N1CCc2cc(OC)c(OC)cc2C1COc1ccc(OC)cc1 (configuration not stated)	0	-1%	-2%	2%	2%	?
Cc1nc(-c2ccc(NC(=O)c3ccccc3)cc2)cs1	0	-6%	18µM*	3%	-76%	?
CN(C)S(=O)(=O)c1ccc(NC(=S)NC(=O)Cc2ccccc2)cc1	-21	-6%	-23%	3%	-6%	-10%
N#CCCn1c(=O)c(-c2ccccc2)nc2cnc(Oc3ccccc3)nc21	nt	nt	10%	nt	nt	?
CN(CC(=O)Nc1ccc(F)cc1)C(=O)c1ccncc1	45	1%	2%	7%	-2%	30%
N#C/C(C(=O)Nc1ccc(Cl)cc1)=C(/S)Nc1ccccc1	?	11µM*	15µM*	nt	11µM*	12µM*
